Screening results as filed in PubChem.
Hits are enriched below; roughly 7.3% of the tested compounds scored in any of these assays.
p53 reactivation: restores transcriptional activity of mutant p53; H1299 p53-A138V BP100-luciferase reporter, luminescence, 24 h; Potency, µM (highest dose often 92.2 µM), usual class: activators; 320,000 tested, 0.063% active; AID 504706; further: nearly all actives have a fitted effect of over 45% in size
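H1299 (p53-null), stable ts p53-A138V + BP100-Luc; 1000 cells/well, Opti-MEM/10% FBS; cpd 4 pt, 1:5; 24 h, 37 deg C, 5% CO2; detection reagent 10 min RT; luminescence.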
NPC1 prom act: activates the NPC1 promoter. Huh7 NPC1 promoter luciferase reporter, 24 h. Potency, µM (series often up to 9.22 µM), actives largely listed as activators. 320,000 tested, 2.4% active; further: nearly all actives have a fitted effect of over 60% in size
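Stable NPC1-promoter luciferase Huh7 line; cpd (DMSO) 24 h, 37 °C, 5% CO2; Amplite luciferase reagent 10 min RT; luminescence readout. qHTS format.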
ELG1 genotox: inducers of genotoxicity in HEK293T ELG1-luciferase cells; HEK293T ELG1-luciferase reporter, luminescence, 16 h; Potency, µM (series often up to 46 µM), hits mostly activators; 330,000 tested, 1.3% active; AID 504466; further: nearly all actives have a fitted effect of over 60% in size
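Screening used a luciferase reporter fused to human ELG1 in HEK293T cells. Luminescence was read on a CCD plate imager after 16 hr exposure and 30 min ONE-Glo incubation.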
SMN2 splice enh: SMN2 splice variant enhancement | HEK293 SMN2-luciferase splicing reporter, luminescence, 30-36 h | Potency, µM (highest dose often 46.1 µM), usual class: activators | 210,000 tested, 2.8% active | AID 1458; further: nearly all actives have a fitted effect of over 55% in size
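HEK293 cells carry an SMN2 […]–luciferase reporter in which exon 7 inclusion puts luciferase in frame. Cells were plated 10-12 h before compound addition, then incubated 30-36 h at 37C. ONE-Glo luminescence was read; sodium butyrate at 4.5 mM final served as control.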
FLuc modulator: inhibits or activates purified firefly luciferase, miR-21 counter-screen | P08659 | 360,000 tested, 6.9% active | purified FLuc, Km substrates, luminescence inhibition | Potency, µM (doses to about 57.5 µM), actives largely listed as inhibitors | AID 588342; further: nearly all actives have a fitted effect of over 55% in size
Target sequence (P08659 whole entry, looked up): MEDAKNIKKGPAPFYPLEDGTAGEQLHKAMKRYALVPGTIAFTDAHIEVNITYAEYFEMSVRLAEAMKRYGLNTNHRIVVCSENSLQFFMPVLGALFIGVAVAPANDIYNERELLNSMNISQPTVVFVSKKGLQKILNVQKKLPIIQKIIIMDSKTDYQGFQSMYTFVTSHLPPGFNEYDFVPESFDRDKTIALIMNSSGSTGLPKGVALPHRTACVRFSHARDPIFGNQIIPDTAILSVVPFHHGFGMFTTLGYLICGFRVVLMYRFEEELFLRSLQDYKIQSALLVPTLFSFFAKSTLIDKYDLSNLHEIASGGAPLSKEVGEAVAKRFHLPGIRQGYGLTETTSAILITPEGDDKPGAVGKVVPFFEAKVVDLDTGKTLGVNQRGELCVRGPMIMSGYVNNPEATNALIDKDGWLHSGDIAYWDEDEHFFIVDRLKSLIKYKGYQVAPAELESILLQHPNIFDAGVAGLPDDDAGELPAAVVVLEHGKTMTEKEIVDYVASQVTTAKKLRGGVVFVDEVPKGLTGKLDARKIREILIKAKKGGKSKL
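Biochemical qHTS of compounds, final roughly 60 µM downward over six points, against 10 nM purified firefly luciferase using Km concentrations of substrates (10 uM D-luciferin, 10 uM ATP) in Tris acetate pH 7.5 buffer; luminescence output.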
Rab9 promoter act: activates the Rab9 promoter | Huh7 Rab9 promoter-luciferase reporter, luminescence, 24 h | Potency, µM (top dose mostly 9.22 µM), hits mostly activators | 320,000 tested, 2.8% active | AID 485297; further: nearly all actives have a fitted effect of over 60% in size
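Rab9 promoter-driven luciferase in stably transfected Huh7 cells; 1500 cells/well rested 2 h, exposed to compound in DMSO for 24 h at 37 °C, 5% CO2. Luminescence read 10 min after adding luciferase reagent at ambient temperature.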
Hits are given with their value; - = inactive; ? = inconclusive; . = no result shown; [ ] = dose if it differs, or a comment. The call rests on the fitted dose curve; in most records, active means well fitted curve in the direction sought with a large enough effect; inconclusive means small, poorly fitted or top-dose-only effect, or another doubt; inactive means no such curve, though single readings can be large; an effect the other way counts as inactive or inconclusive.

SMILES	p53 reactivation	NPC1 prom act	ELG1 genotox	SMN2 splice enh	FLuc modulator	Rab9 promoter act
Cc1ccsc1C(=O)NCCC(c1ccccc1)c1ccccc1	-	-	-	-	-	-
CCc1ccc(-c2cc(C(=O)NN3CCOCC3)c3ccccc3n2)s1	-	-	-	-	7.57µM	-
Cc1ccc(-c2csc(Cc3nc(-c4cc5ccccc5oc4=O)cs3)n2)cc1	-	-	-	-	-	-
CS(=O)(=O)N1CCC2(CCN(c3ccccc3)CC2)CC1	.	.	.	-	.	.
CN(C(=O)c1cccs1)c1ccc(OCC(=O)Nc2ccc(C(=O)O)cc2)cc1	-	-	-	.	17µM	-
COc1ccc(-c2nnc(SCC(=O)N3CCOCC3)o2)cc1OC	-	-	-	-	-	-
Cc1cc2nc(-c3ccc(SCc4ccc(C#N)cc4)nc3)[nH]c2cc1C	-	-	-	-	5.4µM	-
O=C(NCC(=O)N1CCCCC1)c1ccc(Cl)cc1Cl	-	?	16µM	?	19µM	4µM
S=C(NCc1ccccc1)Nc1ccc2ccccc2c1	?	2.2µM	?	.	13µM	?
CC(=O)Nc1ccc(/C=C/C(=O)c2ccc3c(c2)OCCO3)cc1	?	-	-	.	6.7µM	-
CC(C)CSC1=NSC2=NC(=O)/C(=C\c3cccs3)C(=N)N12	?	-	-	?	?	-
O=C(Nc1ccc(-c2cnco2)cc1)c1ccccc1	-	3.16µM	?	.	?	2.51µM
Cc1cccc(-c2noc(-c3ccc4c(c3)OCO4)n2)c1	-	-	-	.	-	-
O=C1C2C(C(=O)N1c1ccc3c(c1)OCO3)C1C=CC2C12CC2 (configuration not stated)	-	-	-	-	17µM	-
Nc1nonc1C(=Nc1ccc(Br)cc1)NO	-	-	-	-	-	-
Cc1nn(-c2ccccc2)c(C)c1/C=N/NC(=O)c1ccccc1NS(=O)(=O)c1cccs1	-	-	-	-	10.7µM	-
CC1CCc2sc(NC(=S)NC(=O)c3ccccc3)c(C#N)c2C1 (configuration not stated)	?	?	-	?	12µM	?
COc1cccc(CNc2ccc3c(c2)ncn3C)c1OC	-	-	-	-	?	-
CCC(C)NC(=O)Cn1ncc2c(C)n(Cc3ccc(F)cc3)c(C)c2c1=O (configuration not stated)	.	.	.	-	-	.
CCn1c(-c2cc(-c3cccc(OC)c3)nc3ccccc23)n[nH]c1=S	-	-	-	-	24µM	-
COc1cc(CNCc2ccccn2)ccc1OCc1ccc(Cl)c(Cl)c1	-	-	-	-	16.9µM	-
COc1ccc(C(=O)Nc2nccs2)cc1OC	-	-	?	7.1µM	?	?
CN1c2ccccc2C(C)(C)C12C=Nc1c(ccc3ccccc13)O2 (configuration not stated)	-	-	-	-	15.1µM	-
Cn1cc(SCC(=O)Nc2nccs2)c2ccccc21	?	?	20.6µM	11.2µM	12µM	?
Nc1cc([N+](=O)[O-])ccc1C(=O)O	.	.	.	-	.	.
SMILES	p53 reactivation	NPC1 prom act	ELG1 genotox	SMN2 splice enh	FLuc modulator	Rab9 promoter act
CCN(CC)S(=O)(=O)c1cccc(C(=O)N/N=C/c2ccccc2OCC(=O)O)c1	-	-	-	-	26.9µM	-
O=C(CCc1nnc(-c2ccsc2)o1)N1CCc2c(Cl)cccc2C1	-	-	?	.	17µM	?
CC(C)CCCC(C)C1CCC2C3CC=C4CC(O)CC[C@@]4(C)C3CC[C@@]12C (some centres not stated)	.	.	.	-	.	.
COc1nc(C)ccc1-c1noc(-c2ccncc2)n1	?	?	?	14µM	13µM	?
O=C(CNc1ccccc1F)Nc1cccc2ccccc12	-	-	-	.	-	-
O=C(c1csnn1)N1CCC2(CC1)CCN(c1cccc(-c3ccccc3)c1)CC2	.	.	.	-	.	.
Fc1cccc(/C=N/N=C/c2cccc(F)c2)c1	-	?	?	-	2.7µM	?
O=c1[nH]c(=O)n([C@H]2C[C@H](O)[C@@H](CO)O2)cc1F	-	-	-	-	-	-
O=C(CCN1C(=O)/C(=C/c2ccccc2Cl)SC1=S)N1CCOCC1	16µM	-	-	.	?	-
COc1cc2c3cc1Oc1cc(ccc1O)C[C@@H]1c4c(cc(OC)c(O)c4Oc4ccc(cc4)C[C@H]3[N+](C)(C)CC2)CC[N+]1(C)C	.	.	.	-[9.22 µM]	.	.
CCC1c2ccc(C)n2CCN1C(=O)Nc1ccccc1C(=O)OC (configuration not stated)	?	-	-	-	-	-
CC1(C)Cc2c(sc(NC(=O)c3ccco3)c2C#N)CO1	?	1.6µM	?	?	1.9µM	3.2µM
O=C(NCCc1ccccc1)c1ccc2c(c1)OCO2	-	?	?	.	0.536µM	?
O=C(OCc1ccc(Cl)c(Cl)c1)c1cccnc1Cl	-	-	-	.	?	-
COc1ccccc1Cc1nc2ccccc2nc1SCC(=O)N1CCN(c2ccccc2)CC1	.	.	.	.	-	.
CC(=O)COC(=O)c1cc(-c2ccc(C)cc2)nc2ccccc12	-	-	-	.	17µM	-
N#Cc1nc(-c2ccc(F)cc2)oc1NCc1ccco1	-	-	-	.	?	-
CNCCCCc1cnc(C)c2[nH]c3ccccc3c12	.	.	.	-	.	.
COc1ccc(N2Cc3ccc(C(=O)N/N=C\c4ccc(O)cc4O)cc3C2)cc1	-	?	-	.	15.1µM	?
CCn1c(SCc2ccc(F)cc2Cl)nc(=O)c2c(C(=O)OC)cc(C3CC3)nc21	.	.	.	.	-	.
CC(C)(C)c1ccc(C(=O)NCC(=O)OCC(=O)Nc2ccc3c(c2)OCCO3)cc1	-	-	-	-	3.38µM	-
CCCc1cc(=O)n2[nH]c(-c3ccc(Br)cc3)cc2n1	?	?	-	11.2µM	?	3.55µM
O=C(CN1CCN(S(=O)(=O)c2cc(Cl)ccc2Cl)CC1)Nc1cccc(F)c1	.	.	.	.	-	.
O=c1[nH]c(CCl)nc2cc(-c3ccc(F)cc3)sc12	?	-	?	.	0.301µM	-
N#C/C(=C/c1ccc(N2CCOCC2)o1)C(=O)NC1CCCCC1	-	-	-	.	12µM	-
SMILES	p53 reactivation	NPC1 prom act	ELG1 genotox	SMN2 splice enh	FLuc modulator	Rab9 promoter act
COc1ccc(Nc2ncnc3c2cnn3-c2ccc(C)cc2)cc1Cl	.	.	.	.	24µM	.
O=c1c2sc3ccccc3c2n(Cc2ccccc2F)c(=O)n1CCc1ccccc1	.	.	.	-	-	.
Cc1ccc(Nc2nc3ccccc3s2)cc1	?	1µM	7.3µM	2.8µM	0.85µM	0.71µM
O=[N+]([O-])c1ccccc1N/N=C\c1ccccc1F	?	?	5.8µM	.	?	2.8µM
CCc1cc(CNC(=O)c2ccc3nc(Cc4ccc(OC)c(OC)c4)oc3c2)on1	?	-	-	.	-	-
O=CN1CCN(C[C@H](O)CN2CCCCC2)CC1	.	.	.	-[9.22 µM]	.	.
Cc1cccc(NC(=O)c2ccc(-n3c(C)nnc3C)cc2)c1	.	.	.	.	-	.
Cc1ccc(S(=O)(=O)N(C)C)cc1NC(=O)c1ccc2ccccc2n1	-	-	-	.	?	-
